From PubChem BioAssay come the findings set out here.

Structures are written as SMILES. The source made the active and inactive calls.

Test [1] deals with PRMT1 (protein arginine N-methyltransferase 1). In words: small molecules binding arginine methyltransferase PRMT1 – biochemical, small-molecule microarray, 635 nm fluorescence, primary screen (AID 1088).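 Note: binding of Prmt1 protein to compounds spotted on small-molecule microarray slides.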 To be noted: higher = more signal.
A short description of test [2]: growth effects on S. cerevisiae YJM789 – YJM789 clinical isolate, OD600, 24 h, basal, primary screen (AID 1089).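 Note: growth of clinical yeast isolate S. cerevisiae YJM 789 seeded 1000 cells per well; test concentration not given here.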 To be noted: higher = more signal, called active from +8 up or from −8 down.
Test [3] is described as follows: S. pombe growth modifiers, basal conditions – strain 972, OD600, 24 h, no modulator, primary screen (AID 1090).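 Note: basal condition with compound alone and no growth modifier present; test concentration not given here.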 To be noted: S. pombe 972 growth, higher = more signal, called active from +8 up or from −8 down.
Test [4] can be described thus: budding yeast growth modifiers under rapamycin – strain BY4716, OD600, 96 h, primary screen (AID 1091). Note: test concentration not given here. The conditions noted are these: S. cerevisiae BY4716 + rapamycin, higher = more signal, called active from +8 up or from −8 down.
Test [5] addresses Torsin-1A-interacting protein 2 (Homo sapiens) (UniProt Q8NFQ8). The experiment in a line: small molecules binding lysate-expressed LULL1 – cell lysate, human LULL1 lysate, 635/667 nm fluorescence, primary screen (AID 1092).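 Note: probe is lysate of COS7 cells overexpressing human LULL1; score merges per-feature 667 nm fluorescence with signal-to-noise.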 To be noted: small-molecule microarray, hLULL1 lysate binding, 635 nm fluorescence; higher = more signal.
Test [6] is described as follows: optical density change of DRC41 E. coli – strain DRC41, OD650, 24 h, E. coli filamentation project, primary screen (AID 1093).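 Note: MC1000 strain lacking acrAB efflux and sulA so SOS filamentation is blocked; test concentration not given here.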 To be noted: E. coli DRC41 growth, higher = more signal, called active from +8 up or from −8 down.
Test [7] can be described thus: probe aLefty2 binding to arrayed compounds – biochemical, biotinylated probe, 635/667 nm fluorescence, primary screen (AID 1094).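 Note: score merges spot fluorescence near 667 nm with spot signal-to-noise ratio.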 The conditions noted are these: small-molecule microarray, higher = more signal.
The test system of test [8] is Noggin (protein binding on small-molecule microarray). In words: small molecules binding Noggin protein – biochemical, 635/667 nm fluorescence, primary screen (AID 1095).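 Note: score merges 667 nm feature fluorescence with signal to noise over triplicate slides.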 To be noted: 635 nm fluorescence, higher = more signal.
Test [9] has as its target Neurogenic locus notch homolog protein 3 (Homo sapiens) (UniProt Q9UM47). In words: small molecules binding NOTCH3 protein – biochemical, 635/667 nm fluorescence, primary screen (AID 1096). To be noted: small-molecule microarray, 635 nm fluorescence, higher = more signal.
The nature of test [10]: probe aEGFR binding to arrayed compounds – biochemical, biotinylated probe, 635/667 nm fluorescence, primary screen (AID 1097).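 Note: probe is a biotinylated anti-EGFR antibody binding compounds printed on slides; score combines fluorescence near 667 nm and signal to noise of each spot.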 The conditions noted are these: small-molecule microarray, higher = more signal.

Torsin-1A-interacting protein 2 (Homo sapiens), sequence (Q8NFQ8 whole entry, looked up): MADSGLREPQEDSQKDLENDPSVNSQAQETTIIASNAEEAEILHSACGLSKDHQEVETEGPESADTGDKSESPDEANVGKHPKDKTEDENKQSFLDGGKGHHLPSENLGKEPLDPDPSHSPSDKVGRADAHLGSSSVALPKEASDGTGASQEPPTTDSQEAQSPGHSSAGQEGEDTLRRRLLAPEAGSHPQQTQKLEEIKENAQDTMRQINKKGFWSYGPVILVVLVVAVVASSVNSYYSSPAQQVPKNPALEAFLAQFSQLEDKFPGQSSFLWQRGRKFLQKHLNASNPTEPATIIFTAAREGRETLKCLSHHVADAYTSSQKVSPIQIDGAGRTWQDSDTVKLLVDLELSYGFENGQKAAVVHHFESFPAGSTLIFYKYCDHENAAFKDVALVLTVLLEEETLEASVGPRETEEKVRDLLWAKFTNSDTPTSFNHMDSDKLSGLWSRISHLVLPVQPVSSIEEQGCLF
Neurogenic locus notch homolog protein 3 (Homo sapiens), sequence (Q9UM47 whole entry, looked up): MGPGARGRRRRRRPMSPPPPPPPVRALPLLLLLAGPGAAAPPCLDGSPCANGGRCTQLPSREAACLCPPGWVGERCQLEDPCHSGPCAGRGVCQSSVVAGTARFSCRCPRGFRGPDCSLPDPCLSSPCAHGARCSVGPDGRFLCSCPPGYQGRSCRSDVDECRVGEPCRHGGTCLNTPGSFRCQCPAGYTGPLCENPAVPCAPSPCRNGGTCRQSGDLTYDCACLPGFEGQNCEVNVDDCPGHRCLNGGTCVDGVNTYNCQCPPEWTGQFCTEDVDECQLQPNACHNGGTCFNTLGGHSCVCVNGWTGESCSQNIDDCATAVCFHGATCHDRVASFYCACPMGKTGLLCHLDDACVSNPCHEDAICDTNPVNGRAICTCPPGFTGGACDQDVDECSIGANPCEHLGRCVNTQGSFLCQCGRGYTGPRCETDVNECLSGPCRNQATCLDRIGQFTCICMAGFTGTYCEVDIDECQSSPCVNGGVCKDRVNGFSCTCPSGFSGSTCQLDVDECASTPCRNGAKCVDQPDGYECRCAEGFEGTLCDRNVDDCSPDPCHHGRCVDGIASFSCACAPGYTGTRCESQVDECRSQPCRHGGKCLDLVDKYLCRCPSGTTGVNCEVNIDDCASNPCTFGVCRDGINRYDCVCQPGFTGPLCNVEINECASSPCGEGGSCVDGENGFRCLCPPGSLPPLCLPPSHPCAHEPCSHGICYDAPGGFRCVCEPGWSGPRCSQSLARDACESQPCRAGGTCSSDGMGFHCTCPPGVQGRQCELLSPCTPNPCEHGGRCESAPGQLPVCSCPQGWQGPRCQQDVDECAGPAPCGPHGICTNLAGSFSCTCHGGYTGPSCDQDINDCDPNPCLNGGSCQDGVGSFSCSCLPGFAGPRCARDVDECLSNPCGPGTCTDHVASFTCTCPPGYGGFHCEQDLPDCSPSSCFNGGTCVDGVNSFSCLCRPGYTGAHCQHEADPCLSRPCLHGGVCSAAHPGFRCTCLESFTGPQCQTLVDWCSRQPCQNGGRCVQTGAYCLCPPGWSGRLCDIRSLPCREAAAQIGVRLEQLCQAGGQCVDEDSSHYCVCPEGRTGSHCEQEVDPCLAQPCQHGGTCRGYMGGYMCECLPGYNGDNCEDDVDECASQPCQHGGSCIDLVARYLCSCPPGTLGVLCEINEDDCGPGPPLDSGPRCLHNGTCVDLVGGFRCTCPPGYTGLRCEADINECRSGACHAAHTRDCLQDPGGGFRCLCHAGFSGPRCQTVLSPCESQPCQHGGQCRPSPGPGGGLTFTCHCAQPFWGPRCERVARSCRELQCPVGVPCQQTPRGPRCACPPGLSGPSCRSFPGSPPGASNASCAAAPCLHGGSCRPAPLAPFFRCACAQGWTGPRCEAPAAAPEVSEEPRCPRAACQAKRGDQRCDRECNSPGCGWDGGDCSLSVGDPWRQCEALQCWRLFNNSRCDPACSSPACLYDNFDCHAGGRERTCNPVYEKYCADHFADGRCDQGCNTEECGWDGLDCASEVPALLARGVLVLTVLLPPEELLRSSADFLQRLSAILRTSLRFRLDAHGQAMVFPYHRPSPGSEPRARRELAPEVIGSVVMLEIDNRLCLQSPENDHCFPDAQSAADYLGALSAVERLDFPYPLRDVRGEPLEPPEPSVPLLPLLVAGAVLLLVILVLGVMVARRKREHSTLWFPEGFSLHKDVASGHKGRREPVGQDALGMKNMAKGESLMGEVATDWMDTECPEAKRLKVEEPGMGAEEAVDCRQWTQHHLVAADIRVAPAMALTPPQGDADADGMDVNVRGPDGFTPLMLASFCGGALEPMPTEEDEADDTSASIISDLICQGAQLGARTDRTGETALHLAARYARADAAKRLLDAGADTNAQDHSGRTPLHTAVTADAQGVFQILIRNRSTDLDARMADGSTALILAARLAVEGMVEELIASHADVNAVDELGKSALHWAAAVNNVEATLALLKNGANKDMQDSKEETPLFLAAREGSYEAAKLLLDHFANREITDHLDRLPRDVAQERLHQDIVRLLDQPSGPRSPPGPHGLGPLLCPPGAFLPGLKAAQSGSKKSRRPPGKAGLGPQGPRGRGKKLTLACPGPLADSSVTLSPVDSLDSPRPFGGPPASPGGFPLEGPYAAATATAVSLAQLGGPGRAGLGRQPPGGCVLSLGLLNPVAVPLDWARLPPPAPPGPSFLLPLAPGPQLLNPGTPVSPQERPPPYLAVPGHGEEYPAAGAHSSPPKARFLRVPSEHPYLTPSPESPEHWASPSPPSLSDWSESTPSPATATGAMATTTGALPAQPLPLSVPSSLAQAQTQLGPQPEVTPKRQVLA

In the case of `CCOC(=O)C1=CCC(c2ccc(C)cc2)N(S(=O)(=O)c2ccc(C)cc2)C1` (stereo not given), the composite z-score is 0.329 in test [1]; 1.69 in test [5]; 0.0283 in [7]; -0.0866 in [8]; 0.234 in [9]; -0.121 in test [10]. The z-score in test [2] was 0.564 (inactive); in test [3], 1.59 (inactive); in test [4], 2.26 (inactive); in [6] it was -0.422 (inactive).

With `COc1ccc(C(=O)Nc2cccc(CN3C(=O)[C@]4(O[C@H](CCO)[C@@H]([Si](C)(C)c5ccc(OC)cc5)[C@@H]4C)c4ccccc43)c2)cc1`, the composite z-score in test [1] was 1.56; in test [5] it was 1.83; in [7], -0.164; in [8], 0.822; in [9], 1; in [10] it was -0.0675. Besides, the z-score in test [2] is 0.412 (inactive); in test [3], -14.9 (active); in test [4], 0.251 (inactive); in test [6], 1.03 (inactive).

As to `C=CCN1C(=O)[C@]2(O[C@H](CCO)[C@@H]([Si](C)(C)c3ccc(OC)cc3)[C@@H]2C)c2cc(N3C(=O)c4cccc5cccc3c45)ccc21`, the composite z-score in test [1] was 1.46; in test [5] it was 2.01; in test [7] it was -0.172; in [8], 1.69; in [9] it was 1.07; in test [10], -0.137. For the same compound, the z-score was 3.36 (inactive) in test [2], 2.8 (inactive) in test [3], 36.8 (active) in test [4] and 0.577 (inactive) in [6].

Turning to `CCCCN1CC=CC23O[C@@H]4/C=C\CCC(C)OC(=O)C4[C@H]2C(=O)N(CCCCCO)[C@@H]3C1=O` (stereo not given in full), the composite z-score in test [1] is 0.445; in test [5] it was 1.72; in [7], -0.205; in [8], -0.976; in test [9], -0.292; in [10], -0.227. Also, the z-score in [2] was -0.402 (inactive); in test [3], -0.831 (inactive); in [4] it was -0.868 (inactive); in [6], 0.0029 (inactive).

On to `O=C1OCCC/C=C\[C@H]2OC34C=CCN(c5ccc6ccccc6c5)C(=O)[C@H]3N(CCCCCCO)C(=O)[C@@H]4C12` (stereo not given in full), for which the composite z-score is 0.0502 in test [1]; 0.132 in [5]; -0.25 in test [7]; -0.695 in test [8]; 0.086 in test [9]; -0.0597 in test [10]. In addition, the z-score in [2] was -1.96 (inactive); in test [3], -1.15 (inactive); in [4], -0.533 (inactive); in test [6], 1.1 (inactive).

Turning to `CN(C)CCCC[C@@H]1NC(=O)[C@H]2C[C@@H](C(=O)NCCCCCNC(=O)CS)[C@@H](c3cccc(OCCO)c3)N2C1=O`, the composite z-score was 1.18 in test [1]; 2.79 in [5]; 0.0144 in test [7]; 1.54 in test [8]; 0.534 in test [9]; -0.136 in test [10]. Also, the z-score in [2] was -1.14 (inactive); in test [3], -1.3 (inactive); in test [4], -0.296 (inactive); in [6], -0.328 (inactive).

For `COc1ccc(CCNC(=O)[C@@]2(C)c3ccccc3C(=O)N(Cc3cc(F)cc(C(F)(F)F)c3)[C@H]2c2ccc(CO)cc2)cc1`, the composite z-score was 0.117 in test [1]; 2.3 in test [5]; -0.0112 in test [7]; -0.969 in [8]; -0.42 in test [9]; -0.0549 in test [10]. In addition, the z-score was -0.143 (inactive) in test [2], -0.995 (inactive) in test [3], 0.882 (inactive) in [4] and 0.449 (inactive) in [6].

For the compound `COC(=O)c1c(CC[C@@H](CO)NC(=O)N[C@@H](C)Cn2cc(C3(O)CCCCC3)nn2)oc(C(C)=O)c1C(=O)OC`, the composite z-score in test [1] is 1.54; in test [5] it was 1.16; in test [7], 0.0621; in [8] it was 1.16; in test [9] it was 1.05; in test [10], 0.173. Further, the z-score in [2] is 0.34 (inactive); in [3], -0.261 (inactive); in [4], 0.107 (inactive); in test [6], -0.338 (inactive).

Regarding `O=C1O[C@H](c2ccccc2)[C@H](c2ccccc2)N2[C@H]1[C@@H](C(=O)O)[C@]1(C(=O)Nc3ccc(C#CCCO)cc31)[C@H]2c1ccc(O)cc1`, the composite z-score in [1] is -0.685; in test [5] it was 0.782; in test [7], 0.541; in test [8], -0.228; in test [9], -0.557; in [10], 0.186. In addition, the z-score in [2] is 0.396 (inactive); in [3], -0.228 (inactive); in [4], 0.385 (inactive); in [6], 1.57 (inactive).

With `Cc1ccc(C(C)CC(O)C2C=CC3C(=O)N(c4ccccc4)C(=O)C3N2Nc2ccc([N+](=O)[O-])cc2)o1` (stereo not given), the composite z-score in test [1] was determined as 1.55; in test [5], 3.1; in test [7], 0.157; in test [8], 0.181; in test [9], 1.1; in test [10], 0.0807. Also, the z-score is 0.0574 (inactive) in test [2], 0.593 (inactive) in [3], 1.31 (inactive) in test [4] and -0.468 (inactive) in test [6].

Regarding `C[C@@]1([C@@H](NC(=O)c2ccccc2)c2ccc(-c3ccccc3)cc2)C[C@H]1C1CCCCC1`, the composite z-score in test [1] is -1.93; in test [5] it was 0.429; in [7], 0.527; in [8], -0.992; in test [9], -1.42; in [10] it was 0.247. Moreover, the z-score in test [2] was -0.0151 (inactive); in [3], 0.443 (inactive); in [4] it was 0.32 (inactive); in test [6] it was -1.48 (inactive).

In the case of `CCCCCCC#C[Si](O[C@H](c1ccccc1)c1cn([C@H](CO)Cc2ccccc2)nn1)(C(C)C)C(C)C`, the composite z-score in test [1] is 1.55; in [5], 1.7; in [7], -0.198; in test [8], 0.0817; in test [9], -0.0029; in test [10] it was -0.115. Besides, the z-score in test [2] was -2.3 (inactive); in test [3], -16.2 (active); in test [4], -1.57 (inactive); in test [6], 1.16 (inactive).

As for `CC(CO)N1C(=O)[C@@H]2C3C(=O)OCCC/C=C\[C@H]3OC23C=CCN(c2ccc4ccccc4c2)C(=O)[C@@H]13` (stereo not given in full), the composite z-score is 0.0691 in test [1]; -0.504 in test [5]; -0.0516 in [7]; -0.871 in test [8]; -0.341 in [9]; -0.18 in [10]. The z-score in test [2] was -0.531 (inactive); in test [3], -0.743 (inactive); in test [4] it was -0.0295 (inactive); in test [6], 0.0095 (inactive).
